Most compounds without a hit are left out; they make up all but 15% or so of the library.
HCV inh: inhibitors of hepatitis C virus infection | 3.4% of 340,000 active | Huh7.5.1 HCVcc-Cre infection, luciferase reporter, 44 h | Potency, µM (titrated, usually from 41.8 µM), inactives show top-dose activity change, negative = inhibition, actives largely listed as inhibitors; note: potency is the fitted concentration of half-maximal effect; % is set by controls: 0 for no effect and ±100 for the full control effect
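Luciferase read-out (15 sec integration) after a 15 min room-temperature substrate step quantifies HCVcc-Cre infection. Cells, 1,000 per well, had compound added 4 h post-plating, then virus at ~0.5 moi, and were cultured 44 h.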
SARS PLP yeast: SARS-CoV PLP inhibition in yeast; S. cerevisiae expressing SARS-CoV PLpro, growth rescue; AID 485353; 0.19% of 330,000 active; Potency, µM (titrated, usually from 32.9 µM), inactives show at the top dose activity, positive = growth rescue, hits mostly activators; calls by dose curve; note: potency is the fitted concentration of half-maximal effect; 0% is about no effect; nearly all actives have a fitted effect of over 55% in size
HCMV inh: inhibitors of human cytomegalovirus. AID 1259415. HFF cells, HCMV-luciferase reporter, 72 h; hits give low values. activity change, negative = inhibition, % at 57.5 µM. 4.5% of 410,000 active; in the data active = activity change below about -60%; inconclusive = no clear call, values can overlap the other calls; inactive = above about -39%; note: % is set by controls: 0 for no effect and ±100 for the full control effect
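Compounds were evaluated in HFFs infected with an HCMV luciferase reporter virus (MOI 1 PFU/cell). Luciferase in lysates collected 72 h post infection served as the replication measure.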
Pf growth 96h: P. falciparum growth inhibition at 96 hours. Potency, µM (doses to about 28.7 µM), for the others: at the top dose activity change, negative = inhibition, actives largely listed as inhibitors. 6.9% of 320,000 active. P. falciparum luciferase reporter growth, 96 h; note: potency is the fitted concentration of half-maximal effect; % is set by controls: 0 for no effect and ±100 for the full control effect
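Two-generation exposure (96 h) targets delayed-death phenotype. Reporter parasites carrying integrated firefly luciferase, in red cells at 2% hematocrit and 0.05% parasitemia final, kept at 37 C, 5% CO2; luminescence loss indicates inhibition.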
Sm TGR block: blocks Schistosoma mansoni thioredoxin glutathione reductase | purified TGR, DTNB reduction, TNB absorbance 405 nm | Potency, µM (titrated, usually from 114 µM), for inactives: at the highest dose activity change, negative = inhibition, actives largely listed as inhibitors | 3% of 360,000 active | AID 485364; note: potency is the fitted concentration of half-maximal effect; % is set by controls: 0 for no effect and ±100 for the full control effect; nearly all actives have a fitted effect of over 60% in size
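Kinetic colorimetric format: TGR-catalysed, NADPH-driven DTNB reduction monitored via TNB absorbance. Enzyme dispensed at 20 nM; compound exposure 15 min at room temperature before reaction start.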
Pf growth 48h: P. falciparum growth inhibition at 48 hours (one generation). Potency, µM (top dose mostly 28.7 µM), for inactives: top-dose activity change, negative = inhibition, actives largely listed as inhibitors. P. falciparum luciferase growth in erythrocytes, 48 h. 5.9% of 310,000 active. AID 504832; note: potency is the fitted concentration of half-maximal effect; % is set by controls: 0 for no effect and ±100 for the full control effect
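Luciferase-expressing parasites in RBCs, 2% Hct / 0.1% parasitemia final; RPMI 1640 + 0.5% Albumax; 37 C, 5% CO2, one generation; luminescence read-out, lower signal = inhibition.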
Starred values were filed as active, the others as inactive; ? = inconclusive; . = not tested or not shown; + = active, no number; [ ] = remark or other dose. Unless noted, calls come from the whole dose curve; as a rule, active = well fitted curve in the direction sought with a large enough effect; inconclusive = small, poorly fitted or top-dose-only effect, or another doubt; inactive = no such curve, though single readings can be large; an effect the other way counts as inactive or inconclusive.

SMILES	HCV inh	SARS PLP yeast	HCMV inh	Pf growth 96h	Sm TGR block	Pf growth 48h
Cc1cc(C)n2nc(SCC(=O)N3CCOCC3)nc2n1	12%	-2%	-16	-6%	3%	31%
COCCn1c(C)cc(O)c(C(c2ccccc2Cl)N2CCCCC2)c1=O (stereo unspecified)	.	.	1	.	28µM*	.
CCOC(=O)CSc1ccc(C(=O)N2CCC3(CC2)OCCO3)cc1[N+](=O)[O-]	1%	5%	-29	7.4µM*	12%	?
COc1ccc(N/C(C)=C/C(=S)Nc2ccccc2)cc1	-4%	-17%	-12	41%	-33%	45%
O=S(=O)(Cc1ccccc1Cl)NCCc1ccc(F)cc1	-3%	-11%	12	5%	8%	2%
CC(=O)c1cc(-c2ccc(F)cc2)n(CC(=O)NCc2ccc(C)cc2)c1C	.	.	?	.	14%	.
CCCCN(CC)CCCNC(=S)Nc1ccc2nc(N3CCN(C)CC3)cc(C)c2c1	-30%	-1%	-37	-1%	-23%	?
Cc1nn2c(-c3cccc(NC(=O)c4ccc(Cl)cc4)c3)nnc2c2ccccc12	.	.	-29	.	?	.
Cc1c(/C(O)=C2\C(=O)C(=O)N(CCN(C)C)C2c2cccnc2)cnn1-c1ccccc1 (stereo unspecified)	-14%	5%	25	?	?	65%
Cc1cc(NC(=O)CSc2nc3ccccc3c(=O)n2C(C)c2ccccc2)no1 (stereo unspecified)	?	-3%	?	12µM*	10%	.
Clc1cncc(Cl)c1N/N=C/c1ccncc1	?	-42%	?	1.2µM*	-6%	?
CS(=O)(=O)c1ncc(Cl)c(C(=O)Nc2ccc(OC(F)F)cc2)n1	?	-13%	.	?	7.9µM*	1%
COCCCNC(=O)C1CCN(c2nc(C)cc(C)n2)CC1	21%	-6%	8	5.2µM*	4%	3%
COc1ccc(OC)c(C(c2nnnn2CC2CCCO2)N2CCN(C)CC2)c1 (stereo unspecified)	-6%	3%	-35	-22%	22%	8%
CC(C)=CCC[C@H](C)C[C@@H]1CC2=C(C(=O)OC(C)(C)O2)[C@@H](c2ccc(F)cc2)O1	.	.	4	.	.	.
O=C(COC(=O)c1ccccc1O)Nc1ccc(OC(F)F)cc1	-6%	-3%	17	9.3µM*	?	40%
Cc1ccc(S(=O)(=O)NCCC(=O)N2CCOCC2)cc1C	15%	-1%	-16	25%	2%	4%
Cc1ccc(NC(=O)c2ccc(OC(F)(F)F)cc2)cc1S(=O)(=O)N(C)C	3.2µM*	-21%	-99*	?	-3%	-29%
CCc1cccc(C)c1NC(=O)COC(=O)c1c2c(nc3ccccc13)/C(=C\c1cccs1)CCC2	1.1µM*	-2%	-28	10µM*	-8%	13µM*
CCCOc1ccc(C(=O)N(Cc2ccc(Cl)cc2)Cc2ccco2)cc1	.	.	-21	.	-3%	.
C[C@@H]1CCCCO[C@H](CN(C)C(=O)C2CCCCC2)[C@@H](C)CN([C@H](C)CO)C(=O)c2cc(NS(=O)(=O)c3cccs3)ccc2O1	.	.	0	.	.	.
O=C1C2C(c3ccccc3)(C(=O)N1c1ccc(Cl)cc1)C2(c1ccccc1)c1ccccc1 (stereo unspecified)	?	-23%	-25	?	-13%	4.1µM*
CCOC(=O)C1=C(O)/C(=C/c2ccc(CNC(=O)C(=O)Nc3ccc(C)cc3)o2)N=C1C	9%	-7%	8	33%	18µM*	.
COc1ccccc1-c1nn(-c2ccccc2)cc1C(=O)NCC(c1ccco1)N1CCCC1 (stereo unspecified)	3%	3%	-1	15µM*	-7%	?
CN1CCN(S(=O)(=O)c2cccc(C(=O)NCCOc3ccccc3F)c2)CC1	4%	-2%	20	3%	-1%	-4%
SMILES	HCV inh	SARS PLP yeast	HCMV inh	Pf growth 96h	Sm TGR block	Pf growth 48h
Cn1ncc(Br)c1C(=O)NC12CC3CC(CC(C3)C1)C2	18%	7%	?	-11%	-5%	14%
CCCC(=O)Nc1ccc(Cl)c(NC(=S)NC(=O)c2ccco2)c1	?	14%	-34	35%	-11%	17%
CCOc1ccc(S(=O)(=O)Nc2ccc(C(=O)N3CCCC3)cc2)cc1	4%	11%	22	0%	16%	-11%
CC(C)CC(NC(=O)C(NC(=O)OC(C)(C)C)C(C)C)C(=O)NC(CCC(=O)OCc1ccccc1)C(N)=O (stereo unspecified)	3%	0%	37	?	17%	1.9µM*
COc1ccc(Cl)cc1N1C(=O)/C(=C\c2sccc2C)N=C1SCC(=O)NC1CC1	?	8%	-33	9.3µM*	-9%	.
CCOc1cc(CNCCO)cc(Br)c1OCc1ccccc1Cl	8.9µM*	-13%	-3	12µM*	-3%	10µM*
C[C@@H]1O[C@H](C2CCCC2)Cc2[nH]c(=S)[nH]c(=O)c21	.	.	8	.	.	.
CSc1ccc(C2Nc3ccccc3-c3cc(C)nn32)cc1 (stereo unspecified)	10µM*	10%	-5	43%	-3%	29%
COC(=O)c1ccc(C)c(NS(=O)(=O)c2ccc(OC)cc2)c1	-21%	-12%	-91*	?	-25%	.
O=C(NCc1ccco1)c1ccccc1O	13%	-11%	12	10µM*	-14%	-34%
COc1ccccc1CCNC(=O)c1ccc(NC(=O)CC2SC(N3CCCCC3)=NC2=O)cc1 (stereo unspecified)	?	2%	3	10µM*	8%	12µM*
COCCCNC(=O)c1sc2ncnc(N3CCc4ccccc4C3)c2c1C	?	-7%	-11	6.6µM*	-2%	?
N#CC1=C(N)Oc2c(ccc3ccccc23)C1c1ccsc1 (stereo unspecified)	?	-13%	170	225%	?	48%
Cc1ccccc1C(=O)Nc1nc(-c2nnn(-c3ccc(C(C)C)cc3)c2C)ns1	.	.	-33	.	-9%	.
COc1ccc(C(c2nnnn2Cc2ccccc2)N2CCN(c3nc4ccccc4s3)CC2)cc1OC (stereo unspecified)	?	-5%	12	18%	-8%	10µM*
COc1ccccc1N1CCN(/N=C/C=C/c2ccccc2[N+](=O)[O-])CC1	?	0%	24	2%	7%	-1%
CCNC(=O)C(=O)N/N=C/c1cc([N+](=O)[O-])ccc1O	11%	-2%	10	10µM*	8%	?
O=C(c1ccc2[nH]ccc2c1)N1CCCC(Nc2ccccc2)C1 (stereo unspecified)	0%	.	6	3%	61%	18%

Screening data deposited in PubChem BioAssay by National Center for Advancing Translational Sciences (NCATS).
